Anesthetic bind: qHTS Assay for Identification of Novel General Anesthetics; Ferritin light chain (Equus caballus), P02791; apoferritin/1-aminoanthracene competitive binding, fluorescence; Potency, µM (series often up to 77.5 µM), for inactives: at the top dose activity change, negative = displacement, most hits filed as inhibitors; 350,000 tested, 0.074% active; AID 485281, 2010; also: % is scaled to controls: 0 for no effect and ±100 for the full control effect; nearly all actives have a fitted effect of over 20% in size
Target sequence (P02791 2-175 limits assumed): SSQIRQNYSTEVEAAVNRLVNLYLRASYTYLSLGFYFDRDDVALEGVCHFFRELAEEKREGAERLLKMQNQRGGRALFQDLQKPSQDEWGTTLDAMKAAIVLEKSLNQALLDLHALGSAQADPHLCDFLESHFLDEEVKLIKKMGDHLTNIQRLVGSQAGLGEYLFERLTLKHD
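Apoferritin-based anesthetic binding model; compound displacement of fluorescent 1-AMA measured as endpoint fluorescence after 10 minutes at room temperature, scaled to free-ligand and complex controls.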
PINK1 expr mod: A Quantitative High throughput Screen to Identify Chemical Modulators of PINK1 Expression. PINK1 immunofluorescence, high-content cytometry, 24 h. Potency, µM (top dose mostly 76.6 µM), for inactives: at the top dose activation (PINK1 increase), actives largely listed as activators. 410,000 tested, 0.2% active; active = well fitted activation curve with a large enough effect; inconclusive = small, poorly fitted or top-dose-only effect; cell line not stated here; also: % of control where 0% means no effect; nearly all actives have a fitted effect of over 65% in size
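PINK1 protein level read as immunofluorescence by microplate cytometer in a fixed, stained stable cell line after 24 h exposure to five compound concentrations, with CCCP as control.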
HTT cytoprotect: qHTS Multiplex Assay to Identify Dual Action Probes in a Cell Model of Huntington: Cytoprotection (ATP) | AID 1471, 2008 | Potency, µM (titrated, usually from 56.4 µM), without a hit: cytoprotection (ATP increase), usual class: activators | 230,000 tested, 0.14% active | PC12 HTT-Q103 induced, cytoprotection, ATP luminescence, 40 h; also: % of control where 0% means no effect; nearly all actives have a fitted effect of over 45% in size
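PC12 cells with ecdysone-inducible HTT exon 1 Q103-GFP, induced with 100 nM tebufenozide and co-treated with library compounds in a dose series (1536-well, 1500 cells/well). Cytoprotection read as ATP content by ATPlite luminescence.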
TSG101-PTAP inh: qHTS Assay for Iinhibitors of HIV-1 Budding by Blocking the Interaction of PTAP/TSG101; Tumor susceptibility gene 101 protein (Homo sapiens), Q99816; Fluorescence polarization, FITC-PTAP peptide / Tsg101 binding; Potency, µM (series often up to 115 µM), without a hit: at the top dose activity change, negative = inhibition, usual class: inhibitors; 340,000 tested, under 10 active; AID 493005, 2010; active = well fitted inhibition curve with a large enough effect in the main read-out, with a control signal flat, not every such curve was filed as active; inconclusive = small, poorly fitted or top-dose-only effect, or effect the other way, or a change in a side signal; inactive = no such curve, though single readings can be large or run the other way; also: % of control where 0% means no effect
Target sequence (Q99816 whole entry, looked up): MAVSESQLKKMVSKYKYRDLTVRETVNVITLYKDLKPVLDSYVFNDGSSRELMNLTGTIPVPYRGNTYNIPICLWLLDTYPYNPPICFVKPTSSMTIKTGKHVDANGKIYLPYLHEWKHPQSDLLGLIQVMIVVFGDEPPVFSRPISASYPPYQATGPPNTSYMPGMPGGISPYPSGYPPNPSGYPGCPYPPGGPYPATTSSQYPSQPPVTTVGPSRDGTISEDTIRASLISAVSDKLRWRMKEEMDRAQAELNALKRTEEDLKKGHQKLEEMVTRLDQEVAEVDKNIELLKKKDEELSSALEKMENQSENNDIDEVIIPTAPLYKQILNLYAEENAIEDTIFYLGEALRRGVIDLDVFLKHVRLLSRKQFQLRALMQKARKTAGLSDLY
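Steps: Tsg101 binding domain dispensed (10 uM final), compounds pinned in DMSO, FITC-labeled PTAP-motif peptide added (50 nM final); after 20 min binding at room temperature, polarization measured.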
HTT aggregate: qHTS Multiplex Assay to Identify Dual Action Probes in a Cell Model of Huntington: Aggregate Formation (GFP). 220,000 tested, 1.1% active. AID 1688, 2009. Potency, µM (highest dose often 46.1 µM), without a hit: at the top dose activity change, negative = inhibition, actives largely listed as inhibitors. PC12 HttQ103-GFP aggregates, Acumen cytometry, 40 h; also: % is scaled to controls: 0 for no effect and ±100 for the full control effect; nearly all actives have a fitted effect of over 60% in size
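Compounds (qHTS titration) were added to PC12 cells expressing an ecdysone-driven HTT exon 1 Q103–GFP fusion after induction with 100 nM tebufenozide. Aggregate formation was measured as GFP objects in cell lysates.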
Epigenetic derep: Quantitative High-Throughput Screen for Regulators of Epigenetic Control; murine LDR cells, GFP reporter derepression, 30 h; Potency, µM (highest dose often 53.9 µM), for inactives: top-dose GFP activation, actives largely listed as activators; 280,000 tested, 0.2% active; AID 1865, 2009; also: % of control where 0% means no effect; nearly all actives have a fitted effect of over 60% in size
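Reporter derepression read as number of fluorescent GFP-positive objects, 20-120 um in size, counted by laser-scanning cytometer. Mouse LDR line with an epigenetically silenced CMV-GFP locus; compound incubation 30 h, 37 C.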
The depositor's hits bear a star; ? = inconclusive; / = not tested or not shown; [ ] = dose if it differs, or a comment. This is one part of a sample in which hits are shown more often than they occur. Unless noted, calls follow the shape of the dose curve; as a rule, active = well fitted curve in the direction sought with a large enough effect; inconclusive = small, poorly fitted or top-dose-only effect, or another doubt; inactive = no such curve, though single readings can be large; an effect the other way counts as inactive or inconclusive. Potency is read from the fitted curve at half-maximal effect.

SMILES	Anesthetic bind	PINK1 expr mod	HTT cytoprotect	TSG101-PTAP inh	HTT aggregate	Epigenetic derep
Cc1c(NC(=O)c2cccc(NS(C)(=O)=O)c2)c(=O)n(-c2ccccc2)n1C	-9.7%	1.0%	7.7%[10 µM]	-6.6%	1µM*	0.0%
Oc1ccccc1Cn1c(-c2ccccc2O)nc2ccccc21	-13.5%	7.8%	-6.9%	0.6%	25.1µM*	0.7%
COc1cc2c(cc1OC)C1(Nc3c-2c(C)nn3-c2ccccc2)C(=O)Nc2ccccc21 (centres undefined)	-15.8%	7.4%	3.55µM*	1.0%	-5.2%	?
CCC(=O)N(CC)C1=C(O)c2ccccc2C(=O)C1=O	-19.4%	1.3%	-44.1%	-0.7%	-5.2%	?
NC(=O)c1cc2ccncc2c2ccccc12	6.0%	2.1%	-1.8%[10 µM]	-5.7%	2.51µM*	-3.1%
O=C(Nc1ccc2oc(-c3ccncc3)nc2c1)c1ccc2c(c1)OCCO2	-5.2%	?	12.6%[10 µM]	?	-14.6%[9.22 µM]	?
CCCCCc1ccc(OCCCC[n+]2ccc(C)cc2)c(CCCCC)c1	?	-1.8%	-68.4%[10 µM]	-3.0%	?	-0.8%
O=S(=O)(c1ccc(N2CCCC2)cc1)C(F)(F)F	-4.1%	0.7%[38.3 µM]	-2.6%	/	10µM*	0.0%
O=C(CCCN1C(=O)/C(=C/c2ccccc2Cl)SC1=S)NNC(=O)c1ccc(Cl)cc1	4.9%	5.0%	8.1%[10 µM]	4.9%	-19.7%[9.22 µM]	8.6%
Cc1ccccc1C(=O)Nc1cccc(C(=O)N/N=C/c2cc(Cl)cc([N+](=O)[O-])c2O)c1	?	1.7%	-8.2%	2.4%	2.82µM*	0.0%
O=C(c1cscn1)N1CCOc2ccc(CN3CCC(Oc4cccnc4)CC3)cc2C1	/	-0.7%	/	/	/	/
Cc1ccc(Nc2ncnc3ccccc23)cc1	-8.0%	-0.6%	-4.4%[10 µM]	0.5%	-7.6%[9.22 µM]	0.0%
Cc1cnc(-n2ncc(C(=O)N(C)CCc3ccccn3)c2-c2cccs2)nc1-c1ccc(F)cc1	/	0.6%	/	/	/	/
CCCNC(=O)c1cc(-c2ccco2)on1	-0.6%	3.5%[38.3 µM]	1.58µM*	-11.6%	7.0%	-1.0%
Cc1ccc2ncnc(NCc3ccco3)c2c1	/	2.7%	/	/	/	/
CCSc1ccc2cc(OC)ccc2[n+]1CC	-10.9%	0.4%	-50.3%	-2.5%	8.91µM*	-1.3%
CCCOc1ccc(CSc2nc3ccccc3[nH]2)cc1	-14.4%	-3.0%[38.3 µM]	-87.1%	/	7.94µM*	-2.1%
COc1cc(CN2CCCC(n3cc(C(=O)N4CCCCC4)nn3)C2)cc(OC)c1OC (centres undefined)	/	1.2%	/	/	/	/
CC1CCN(S(=O)(=O)c2nnc(NC(=O)c3cccc(F)c3)s2)CC1	-5.6%	2.4%	/	/	/	12.6µM*
COC(=O)C1CCN(Cc2ccc3c(c2)CN(C(=O)C2Cc4ccccc4O2)CCO3)CC1 (centres undefined)	/	2.2%	/	/	/	/
CCn1c(=O)c2sccc2n(CC(=O)NCCC2=CCCCC2)c1=O	-2.7%	4.9%	/	1.4%	/	/
COc1ccc(NC(=O)Cn2cnc3c(oc4ccccc43)c2=O)cc1OC	202.0%	-0.6%	/	/	/	1.4%
O=C(NC(NNc1ccc([N+](=O)[O-])cc1)(C(F)(F)F)C(F)(F)F)c1ccc(F)cc1	?	44.7µM*	10.4%[10 µM]	1.9%	-27.3%	0.0%
O=C(O)COc1ccccc1C(Nc1cccnc1)c1cc(Cl)c2cccnc2c1O (centres undefined)	28.2µM*	4.4%	-23.7%	-8.8%	19.5%	-1.3%
